# Screening results: PubChem BioAssay, National Center for Advancing Translational Sciences (NCATS)
# An excerpt weighted towards active compounds, which were near 19% of everything screened.
# HT1080 IDH1KD tx: HT-1080 IDH1 knockdown cell toxicity (counter line); HT-1080 IDH1 knockdown viability, ATP luminescence, 48 h; Potency, µM (series often up to 46.1 µM), for inactives: at the highest dose activity, negative = toxicity, hits mostly cytotoxic; actives 2% (n = 360,000);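 note: potency is the fitted concentration of half-maximal effect; 0% = DMSO wells and -100% = cell-free medium wells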
#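 Cytotoxicity counter-line: IDH1KD HT-1080, 48 h, CellTiter-Glo. Curves classed by r2, magnitude and activity.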
# DT40 TDP1 CPT: growth inhibition of DT40 Tdp1-/-;hTDP1 cells with camptothecin (screen for TDP1 inhibitors) | chicken DT40 Tdp1-/-;hTDP1 cells + 20 nM CPT, ATP luminescence, 48 h | Potency, µM (titrated, usually from 46.2 µM), for the others: at the top dose activity change, negative = growth inhibition, actives largely listed as inhibitors | actives 12% (n = 420,000) | AID 686979; note: potency is the fitted concentration of half-maximal effect; nearly all actives have a fitted effect of over 55% in size
#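 Chicken DT40 Tdp1-/- cells complemented with human TDP1, 400 cells/well, exposed to compounds plus 20 nM camptothecin for at least 48 h at 37 C; viability read as ATP content by CellTiter-Glo luminescence.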
# TDP1 cell noCPT: qHTS for Inhibitors of human tyrosyl-DNA phosphodiesterase 1 (TDP1): qHTS in cells in absence of CPT | DT40 Tdp1-/- hTDP1 cells, no CPT, ATP luminescence, 48 h | Potency, µM (highest dose often 46.2 µM), for inactives: top-dose activity change, negative = growth inhibition, actives largely listed as inhibitors | actives 15% (n = 420,000) | AID 686978, 2013; note: potency is the fitted concentration of half-maximal effect; nearly all actives have a fitted effect of over 55% in size
#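 Chicken DT40 Tdp1-/- cells stably complemented with human TDP1 were seeded at 400 cells/well with DMSO in place of 20 nM camptothecin. After compound pinning, cells grew at least 48 hr at 37 °C; viability read by CellTiter-Glo luminescence.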
# IL1B secr inh: blocks inflammasome-driven IL-1 beta release; THP-1 LPS/ATP IL-1B secretion, AlphaLISA, 16 h; active compounds read low; activity change, % at 57.5 µM; actives 4.7% (n = 360,000); in the data active = activity change below about -50%; inconclusive = mostly about -30% to -49%
#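 THP-1 cells pretreated 1 hr with compounds (up to 57.5 uM final), then stimulated with LPS (250 ng/mL final) plus ATP (1.25 mM final); secreted IL-1B measured by AlphaLISA after 16 hr, decreased signal indicating inhibition.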
# HT1080NT lethal: kills 2HG-producing HT-1080-NT fibrosarcoma cells. Potency, µM (series often up to 46.1 µM), without a hit: at the highest dose activity, negative = less viability, usual class: cytotoxic. actives 1.6% (n = 360,000). AID 686970. HT-1080-NT fibrosarcoma viability, CellTiter-Glo ATP luminescence, 48 h;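 note: NT is the 2HG producing partner of a matched IDH1 knockdown line; potency is the fitted concentration of half-maximal effect; 0% = DMSO-treated cells and -100% = media-only wells without cells; nearly all actives have a fitted effect of over 55% in size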
#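 Fibrosarcoma NT cells, 750 per well in 5% FBS RPMI, were exposed to compound for 48 hours. Viability: CellTiter-Glo luminescence.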
# * = called active by the depositor; u = inconclusive; x = not tested or not shown. Unless noted, calls come from the whole dose curve; as a rule, active = well fitted curve in the direction sought with a large enough effect; inconclusive = small, poorly fitted or top-dose-only effect, or another doubt; inactive = no such curve, though single readings can be large; an effect the other way counts as inactive or inconclusive. Unless noted, % is set by controls: 0 for no effect and ±100 for the full control effect.
SMILES,HT1080 IDH1KD tx,DT40 TDP1 CPT,TDP1 cell noCPT,IL1B secr inh,HT1080NT lethal
CCCN(CCC)C(=O)CSc1nc2ccccc2c(=O)n1C1CCCC1,u,13µM*,13µM*,0,-2%
FC(F)(F)c1cc(CN2CC[C@@]3(CCCNC3)C2)cc(C(F)(F)F)c1,x,u,15µM*,x,x
COc1ccc(NC(=S)N(CCCN2CCC(C)CC2)Cc2cccs2)cc1,-11%,-10%,u,-51*,-14%
O=C(Nc1ccccc1)C1=C[C@H](C2CC2)C[C@H](OCCCCO)O1,1%,-11%,0%,14,3%
Cc1ccc(N(C)S(=O)(=O)c2cc3c(cc2C)NC(=O)CO3)cc1,-4%,u,u,30,-2%
CCOc1ccc(-n2nc3c(=O)n(CCN4CCCCC4)nc(C)c3c2C)cc1,-2%,-16%,2%,-8,0%
O=C(Nc1ccc(Br)cc1F)N1CCC2(CC1)Oc1ccccc1C(=O)N2Cc1ccccc1F,x,u,16µM*,x,x
COC(=O)CNC(=O)COC(=O)/C=C/c1ccccc1[N+](=O)[O-],-16%,-26%,6%,32,-9%
Cc1nn(-c2ccccc2)nc1C(=O)c1c(C)[nH]n(-c2ccccc2)c1=O,5%,5.2µM*,3.7µM*,20,2%
Cc1cccc(C)c1NC(=O)N1CCCCCCC1,10%,-1%,-11%,7,0%
CC(NC(=O)c1ccco1)C(=O)NC(C)c1cc(F)c(Cl)cc1Cl (stereo not drawn),0%,1%,13%,10,-7%
COc1ccc(N(CC(=O)NCCSCc2ccccc2C)S(=O)(=O)c2ccccc2)cc1,u,16µM*,16µM*,-19,u
CCOC(=O)C(=CNc1ccccc1Cl)C(=O)OCC,1%,-18%,u,-27,11%
CCCCCCC(=O)N(O)C1CC(=O)N(c2ccc(Br)cc2)C1=O (stereo not drawn),16µM*,21µM*,18µM*,-82*,u
Cc1cc(C(=O)N/N=C/C=C/c2ccc([N+](=O)[O-])cc2)n[nH]1,0%,-23%,-16%,-19,0%
O=C(NCc1ccncc1)[C@@H]1CCCN1C(=O)[C@H]1CCCN1C(=O)c1cccs1,6%,u,-29%,17,12%
CCn1c(SCC(=O)Nc2nc(-c3ccc(C)cc3)cs2)nnc1-c1ccccc1,-23%,u,18µM*,-55*,-29%
Cc1cccc(C(=O)N[C@H](C(=O)Nc2nccs2)C(C)C)c1,-1%,-15%,-26%,12,-1%
CC1CCN(S(=O)(=O)c2ccc3c(c2)CC(C)N3C(=O)C2CCC2)CC1 (stereo not drawn),-6%,21µM*,16µM*,-17,u
Cc1cc(C)cc(NC(=S)/N=C(\N)Nc2nc(C)c3ccccc3n2)c1,-14%,21µM*,15µM*,2,1%
CCc1ccc(CN(C)Cc2nc(Cc3ccc(OC)c(OC)c3)no2)nc1,6%,16µM*,u,0,-15%
CC(=O)Oc1cc2c(s1)CCN(C(C(=O)C1CC1)c1ccccc1F)C2 (stereo not drawn),x,6%,-13%,x,x
Cc1nc2ccc(NC(=O)Cc3ccsc3)cc2s1,0%,16µM*,13µM*,10,-2%
Cc1cnc2c(C)cccc2c1C,x,-129%,0.22µM*,x,x
COc1ccc(N(C)C(=O)c2cc3c(s2)-c2ccccc2OC3)c(OC)c1,-26%,15µM*,9.2µM*,-73*,-13%
